{"source": "PubChem BioAssay (NCATS)", "key": {"[1]": {"molecular_target": "Glutathione peroxidase 1 (Homo sapiens) (UniProt P07203)", "sequence (P07203 whole entry, looked up)": "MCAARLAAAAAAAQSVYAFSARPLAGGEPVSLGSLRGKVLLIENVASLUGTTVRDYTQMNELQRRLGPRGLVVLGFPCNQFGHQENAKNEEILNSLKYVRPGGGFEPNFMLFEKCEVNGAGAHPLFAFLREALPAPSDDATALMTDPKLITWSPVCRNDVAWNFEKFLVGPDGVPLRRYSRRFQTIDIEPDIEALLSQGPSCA", "experiment": "Primary qHTS Assay for Inhibitors of Recombinant Selenoprotein Glutathione Peroxidase 1 (GPX1) (AID 1845191); note: nearly all actives have a fitted effect of over 65% in size", "outline": "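10 nM GPX1 + cpd, 30 min RT; start w/ 1 mM GSH, 0.5 mM cumene hydroperoxide, 0.5 mM NADPH, 100 nM GR, 0.01% BSA; buffer 50 mM Tris-HCl pH 7.5, 2 mM EDTA, 150 mM NaCl; Fl 340/450, 0 & 15 min.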"}, "[2]": {"molecular_target": "Phospholipid hydroperoxide glutathione peroxidase GPX4 (Homo sapiens) (UniProt P36969)", "sequence (P36969 whole entry, looked up)": "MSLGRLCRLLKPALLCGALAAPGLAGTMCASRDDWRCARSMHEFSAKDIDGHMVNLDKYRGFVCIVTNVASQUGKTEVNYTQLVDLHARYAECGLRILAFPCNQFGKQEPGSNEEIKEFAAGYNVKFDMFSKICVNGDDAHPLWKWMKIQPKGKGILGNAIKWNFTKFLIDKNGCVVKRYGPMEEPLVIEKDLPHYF", "experiment": "Primary qHTS Assay for Inhibitors of Recombinant Selenoprotein Glutathione Peroxidase 4 (GPX4) (AID 1845192); note: nearly all actives have a fitted effect of over 65% in size; for activity change, negative = inhibition: series mostly up to about 50 µM", "outline": "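NADPH consumption, followed by fluorescence at 340/450 nm between 0 and 15 min, reports GPX4 activity via coupled glutathione reductase (100 nM). Enzyme 200 nM was pre-exposed to compound 30 min; 0.5 mM cumene hydroperoxide and 1 mM GSH served as substrates.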"}, "[3]": {"molecular_target": "Luciferin 4-monooxygenase (Photinus pyralis) (UniProt P08659)", "experiment": "Primary firefly luciferase (FLuc) qHTS assay for identification of artifact compounds. (AID 1845220); note: nearly all actives have a fitted effect of over 60% in size; for activity change, negative = inhibition: series mostly up to about 54 µM", "outline": "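Compounds sat 15 min at room temperature with 10 uM luciferin and 10 uM ATP (pH 7.6 Tris acetate). Firefly luciferase (10 nM final) was then added, and luminescence was read 5 min later. Data normalized to no-enzyme and DMSO controls were Hill-fitted.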"}, "[4]": {"experiment": "Primary fluorescence-based thiol-reactive (MSTI) qHTS assay for identification of artifact compounds. (AID 1845221); note: nearly all actives have a fitted effect of over 65% in size; note: potency is the fitted concentration of half-maximal effect;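 for activity change, negative = thiol reactive: series mostly up to about 54 µM; thiol-reactive compounds lower the probe fluorescence signal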", "outline": "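Probe: MSTI 4 uM, PBS pH 7.4, 2% DMSO. Incubation 1 h, RT, light-protected. Readout fluorescence 525/598 nm.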"}, "[5]": {"tested_on": "Nanoluciferase (engineered Oplophorus gracilirostris luciferase)", "experiment": "Primary Nanoluciferase (NLuc) qHTS assay for identification of artifact compounds. (AID 1845222); note: series mostly up to about 54 µM", "outline": "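Luminescence from secreted NLuc (filtered, 1:55-diluted S16 cell medium) read 5 min after Nano-Glo substrate; compounds preincubated 15 min, RT. Hill fits of inhibition normalized to DMSO and no-enzyme.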"}, "[6]": {"experiment": "Primary redox qHTS assay for identification of artifact compounds. (AID 1845223)", "outline": "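Amplex Red (25 uM) and HRP (250 mU/mL) in HBSS, with compounds for 15 min, then 250 uM DTT for 30 min, room temperature, dark. Fluorescence 525/598 nm read; normalized to DMSO and 10 uM DA3003; Hill fit.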"}}, "note": "A number with no mark means an inactive call. Inconclusive results are not listed. Where a call stands in place of a potency, no number is given. Activity calls are given as the source filed them. Calls come from the whole dose curve; as a rule, active = well fitted curve in the direction sought with a large enough effect; inconclusive = small, poorly fitted or top-dose-only effect, or another doubt; inactive = no such curve, though single readings can be large; an effect the other way counts as inactive or inconclusive."}
{"smiles": "N#Cc1ccc2ncnc(NCCc3ccccc3)c2c1", "values": [{"measurement": "Potency", "setting": "[1]", "result": "inactive"}, {"measurement": "Potency", "setting": "[2]", "result": "inactive"}, {"measurement": "Potency", "setting": "[3]", "result": "inactive"}, {"measurement": "Potency", "setting": "[4]", "result": "inactive"}, {"measurement": "Potency", "setting": "[5]", "result": "inactive"}, {"measurement": "Potency", "setting": "[6]", "result": "inactive"}]}
{"smiles": "CN(C)CCn1cc(-c2ccc(F)cc2)c(-n2cccc2)n1", "values": [{"measurement": "Potency", "setting": "[1]", "result": "inactive"}, {"measurement": "Potency", "setting": "[2]", "result": "inactive"}, {"measurement": "Potency", "setting": "[3]", "result": "inactive"}, {"measurement": "Potency", "setting": "[4]", "result": "inactive"}, {"measurement": "Potency", "setting": "[5]", "result": "inactive"}, {"measurement": "Potency", "setting": "[6]", "result": "inactive"}]}
{"smiles": "Nc1cccc(CNC(=O)c2ccc(Oc3ccc(OCc4cccc(F)c4)cc3)nc2)c1", "values": [{"measurement": "Potency", "setting": "[1]", "result": "inactive"}, {"measurement": "Potency", "setting": "[2]", "result": "inactive"}, {"measurement": "Potency", "setting": "[3]", "result": "inactive"}, {"measurement": "Potency", "setting": "[4]", "result": "inactive"}, {"measurement": "Potency", "setting": "[5]", "result": "inactive"}, {"measurement": "Potency", "setting": "[6]", "result": "inactive"}]}
{"smiles": "C=CC(C)(O)CC/C=C(\\C)C(=O)OC1C(O)C(CO)OC(OC(=O)C23CCC(C)(C)CC2C2=CCC4C5(C)CCC(OC6OC(COC7OCC(OC(C)=O)C(O)C7OC7OC(COC(C)=O)C(O)C(O)C7OC(C)=O)C(O)C(O)C6OC6OCC(O)C(O)C6O)C(C)(C)C5CCC4(C)C2(C)C(O)C3O)C1OC1OCC(OC2OCC(O)C(OC3OCC(O)C(O)C3O)C2O)C(O)C1O", "note": "(stereo unspecified)", "values": [{"measurement": "activity, negative = inhibition", "setting": "[1]", "result": "-15.5% [at 9.52 µM]"}, {"measurement": "outcome", "setting": "[2]", "result": "inactive [at 9.73 µM]"}, {"measurement": "outcome", "setting": "[3]", "result": "inactive [at 6.45 µM]"}, {"measurement": "activity change, negative = thiol reactive", "setting": "[4]", "result": "140% [at 6.41 µM]"}, {"measurement": "activity, negative = inhibition", "setting": "[5]", "result": "0% [at 6.45 µM]"}, {"measurement": "redox activity (% of DA3003)", "setting": "[6]", "result": "4.4% [at 6.41 µM]"}]}
{"smiles": "Fc1ccc(-c2nc(-c3c(F)cccc3F)[nH]c2-c2ccncc2)cc1", "values": [{"measurement": "Potency", "setting": "[1]", "result": "inactive"}, {"measurement": "Potency", "setting": "[2]", "result": "inactive"}, {"measurement": "Potency", "setting": "[3]", "result": "inactive"}, {"measurement": "Potency", "setting": "[4]", "result": "inactive"}, {"measurement": "Potency", "setting": "[5]", "result": "inactive"}, {"measurement": "Potency", "setting": "[6]", "result": "inactive"}]}
{"smiles": "Cc1cc(Nc2nc(-c3ccccc3)nc3ccccc23)n[nH]1", "values": [{"measurement": "Potency", "setting": "[1]", "result": "inactive"}, {"measurement": "Potency", "setting": "[2]", "result": "inactive"}, {"measurement": "Potency", "setting": "[3]", "result": "inactive"}, {"measurement": "Potency", "setting": "[4]", "result": "inactive"}, {"measurement": "Potency", "setting": "[5]", "result": "inactive"}, {"measurement": "Potency", "setting": "[6]", "result": "inactive"}]}
{"smiles": "COC1CC(O[C@H]2CC[C@]3(C)C4CC[C@@]5(C)C(=O)[C@]4(CC[C@@H]3C2)CC[C@@H]5C2=CC(=O)OC2)OC(C)C1OC1OC(COC2OC(CO)C(O)C(O)C2O)C(O)C(O)C1O", "note": "(stereo partly specified)", "values": [{"measurement": "Potency", "setting": "[1]", "result": "inactive"}, {"measurement": "Potency", "setting": "[2]", "result": "inactive"}, {"measurement": "outcome", "setting": "[3]", "result": "inactive [at 11.6 µM]"}, {"measurement": "activity change, negative = thiol reactive", "setting": "[4]", "result": "91.7% [at 11.5 µM]"}, {"measurement": "activity, negative = inhibition", "setting": "[5]", "result": "0% [at 11.6 µM]"}, {"measurement": "redox activity (% of DA3003)", "setting": "[6]", "result": "13.6% [at 11.5 µM]"}]}
{"smiles": "CC(=O)OC1CC(C)(C(=O)O)CC2C3=CC(=O)C4C5(C)CCC(OC6OC(C(=O)O)C(O)C(O)C6OC6OC(C(=O)O)C(O)C(O)C6O)C(C)(C)C5CCC4(C)C3(C)CCC12C", "note": "(stereo unspecified)", "values": [{"measurement": "Potency", "setting": "[1]", "result": "inactive"}, {"measurement": "Potency", "setting": "[2]", "result": "inactive"}, {"measurement": "activity change, negative = inhibition", "setting": "[3]", "result": "-10.2% [at 11.6 µM]"}, {"measurement": "activity change, negative = thiol reactive", "setting": "[4]", "result": "9.23% [at 11.5 µM]"}, {"measurement": "activity, negative = inhibition", "setting": "[5]", "result": "-14.5% [at 11.6 µM]"}, {"measurement": "redox activity (% of DA3003)", "setting": "[6]", "result": "5.43% [at 11.5 µM]"}]}
{"smiles": "C=CC(C)(C)c1[nH]c2ccccc2c1C[C@@H]1NC(=O)[C@H](C)NC1=O", "values": [{"measurement": "Potency", "setting": "[1]", "result": "inactive"}, {"measurement": "Potency", "setting": "[2]", "result": "inactive"}, {"measurement": "Potency", "setting": "[3]", "result": "inactive"}, {"measurement": "Potency", "setting": "[4]", "result": "5.85 µM (active)"}, {"measurement": "Potency", "setting": "[5]", "result": "inactive"}, {"measurement": "Potency", "setting": "[6]", "result": "inactive"}]}
{"smiles": "COc1cc2ncnc(Oc3ccc(CC(=O)Nc4cnn(C(C)C)c4)cc3)c2cc1OC", "values": [{"measurement": "Potency", "setting": "[1]", "result": "inactive"}, {"measurement": "Potency", "setting": "[2]", "result": "inactive"}, {"measurement": "Potency", "setting": "[3]", "result": "inactive"}, {"measurement": "Potency", "setting": "[4]", "result": "inactive"}, {"measurement": "Potency", "setting": "[5]", "result": "inactive"}, {"measurement": "Potency", "setting": "[6]", "result": "inactive"}]}
{"smiles": "COc1cc(F)c(C(C)C)cc1-c1ccc(C(F)(F)F)cc1CN1C(=O)OC(c2cc(C(F)(F)F)cc(C(F)(F)F)c2)C1C", "note": "(stereo unspecified)", "values": [{"measurement": "Potency", "setting": "[1]", "result": "inactive"}, {"measurement": "Potency", "setting": "[2]", "result": "inactive"}, {"measurement": "Potency", "setting": "[3]", "result": "inactive"}, {"measurement": "Potency", "setting": "[4]", "result": "inactive"}, {"measurement": "Potency", "setting": "[5]", "result": "inactive"}, {"measurement": "Potency", "setting": "[6]", "result": "inactive"}]}
